# Active and inactive are the calls of the source. The call rests on the fitted dose curve; in most records, active means well fitted curve in the direction sought with a large enough effect; inconclusive means small, poorly fitted or top-dose-only effect, or another doubt; inactive means no such curve, though single readings can be large or run the other way.
# Target: Alpha-galactosidase (Coffea arabica) (UniProt Q42656)
# Experiment: Counterscreen for Glucocerebrosidase Inhibitors: qHTS Assay for Coffee Bean alpha-Galactosidase at pH 4.5 (AID 957);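 further: plate controls were enzyme alone for no effect and no enzyme for full effect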
# Conditions: purified coffee bean alpha-galactosidase, fluorogenic substrate; series mostly up to 76.9 µM; activity change, negative = inhibition: at the top concentration
# In short: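 Green coffee bean enzyme (2 nM final) was incubated with compounds (0.7 nM to 77 uM) and 4-methylumbelliferyl alpha-D-galactopyranoside (80 uM final) in 50 mM citric acid, 0.005% Tween-20, pH 4.5, 20 min at room temperature; AC50 from Hill fits.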
# Chain of Alpha-galactosidase (Coffea arabica) (Q42656 whole entry, looked up): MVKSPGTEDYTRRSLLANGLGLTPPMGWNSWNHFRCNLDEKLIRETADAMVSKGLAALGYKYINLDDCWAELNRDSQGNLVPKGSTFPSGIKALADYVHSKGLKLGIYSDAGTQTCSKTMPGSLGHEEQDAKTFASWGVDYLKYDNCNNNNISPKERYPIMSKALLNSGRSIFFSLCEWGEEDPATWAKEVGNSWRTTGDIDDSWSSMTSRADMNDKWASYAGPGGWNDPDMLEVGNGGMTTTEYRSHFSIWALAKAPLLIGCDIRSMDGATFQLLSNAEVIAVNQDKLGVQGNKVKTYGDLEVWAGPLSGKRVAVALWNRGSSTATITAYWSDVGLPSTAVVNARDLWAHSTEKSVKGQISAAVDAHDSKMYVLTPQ
SMILES,"activity change, negative = inhibition",outcome
O=c1n(CCCN2CCN(c3cccc(Cl)c3)CC2)nc2ccccn12,4.05% (inactive),–
N=c1nc(N2CCCCC2)cc(N)n1O,3.33% (inactive),–
O=c1[nH]cc(F)c(=O)[nH]1,0.37% (inactive),–
Cn1ccc2cc3c(cc21)CCN3C(=O)Nc1cccnc1,-2.03% (inactive),–
O=C(CCCN1CCC(O)(c2ccc(Cl)cc2)CC1)c1ccc(F)cc1,-1.98% (inactive),–
CN1C[C@H](CNC(=O)OCc2ccccc2)C[C@@H]2c3cccc4c3c(cn4C)C[C@H]21,-3.29% (inactive),–
CN(C)CC/C=C1\c2ccccc2COc2ccccc21,-3.23% (inactive),–
C[C@](N)(Cc1ccc(O)c(O)c1)C(=O)O,-3.19% (inactive),–
CC(C)OC(=O)C(C)(C)Oc1ccc(C(=O)c2ccc(Cl)cc2)cc1,-5.71% (inactive),–
Clc1cccc(N2CCNCC2)c1,-0.986% (inactive),–
CC(=O)CCCCn1c(=O)c2c(ncn2C)n(C)c1=O,2.02% (inactive),–
Cc1ccccc1N1C(=O)c2cc(S(N)(=O)=O)c(Cl)cc2NC1C (stereo unspecified),1.98% (inactive),–
Nc1nc(N)c2nc(-c3ccccc3)c(N)nc2n1,114% (inactive),–
CNCCCN1c2ccccc2CCc2ccccc21,0.581% (inactive),–
Cc1cnc(C(=O)NCCc2ccc(S(=O)(=O)NC(=O)NC3CCCCC3)cc2)cn1,0.815% (inactive),–
Cc1nc2n(c(=O)c1CCN1CCC(c3noc4cc(F)ccc34)CC1)CCCC2,0.568% (inactive),–
CN(C)CCC=C1c2ccccc2CCc2ccccc21,-4.09% (inactive),–
CCCN1CCC[C@@H]2Cc3[nH]ncc3C[C@H]21,–,inactive
O=C(C1CCCCC1)N1CC(=O)N2CCc3ccccc3C2C1 (stereo unspecified),0.17% (inactive),–
Cc1ncc(CNC(=O)N(CCCl)N=O)c(N)n1,-0.428% (inactive),–
CC/C(=C(\c1ccccc1)c1ccc(OCCN(C)C)cc1)c1ccccc1,-6.22% (inactive),–
